Here are results for 40 compounds from PubChem BioAssay.

Broadly, the inhibition is how much of the control response was suppressed.

A number with no mark means an inactive call. How the calls were made is not given here.

In this test the target is Pantothenate synthetase (Mycobacterium tuberculosis (strain ATCC 25618 / H37Rv)) (UniProt P9WIL5). Briefly: Recombinant Mtb pantothenate synthetase (PanC) inhibitors, coupled enzyme, confirmatory (AID 375).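 Further: 0% = full reaction with vehicle and 100% = no enzyme background.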 The following applies: coupled enzyme assay; at 10 µM, hits give high values.
Sequence of Pantothenate synthetase (Mycobacterium tuberculosis (strain ATCC 25618 / H37Rv)) (P9WIL5 whole entry, looked up): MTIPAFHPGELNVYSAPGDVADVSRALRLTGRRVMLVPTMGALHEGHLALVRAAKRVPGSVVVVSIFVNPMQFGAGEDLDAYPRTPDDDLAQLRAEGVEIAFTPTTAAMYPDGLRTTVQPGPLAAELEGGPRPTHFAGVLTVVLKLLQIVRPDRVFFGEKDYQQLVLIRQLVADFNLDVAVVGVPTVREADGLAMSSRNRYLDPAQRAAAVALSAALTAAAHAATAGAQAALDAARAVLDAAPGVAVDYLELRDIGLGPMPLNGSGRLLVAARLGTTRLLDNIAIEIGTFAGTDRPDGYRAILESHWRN
`COCCN(CCOC)S(=O)(=O)c1ccc(C(=O)Nc2nnc(C3CC3)o2)cc1`: the inhibition is 0%.

`COc1ccc(N2CCC(CNS(=O)(=O)c3cccc(C(F)(F)F)c3)C2)cc1` (stereo not given): the inhibition was 5%.

With `CCCc1cc(=O)n2[nH]c(-c3ccc(Br)cc3)cc2n1`, the inhibition was 0%.

With `CC1CCc2cc(F)cc3c(=O)c(C(=O)O)cn1c23` (stereo not given), the inhibition was 2%.

As to `Cc1cc(C)c(NC(=O)CSc2nc3c(c(=O)n2C)SC(C)C3)c(C)c1` (stereo not given), the inhibition was 0%.

Consider `Cc1ccccc1C(=O)N1CCC(C(=O)Nc2ccc(S(=O)(=O)N3CCCC3)cc2)CC1`, for which the inhibition is 3%.

For the compound `CC1CCCC(NC(=O)CSc2ncccc2C(=O)O)C1C` (stereo not given), the inhibition was 0%.

For `CCOC(=O)N1CCC(=C2c3ccc(Cl)cc3CCc3cccnc32)CC1`, the inhibition was 5%.

On to `Fc1ccc(-c2ccc(-c3nn4c(-c5ccco5)nnc4s3)o2)cc1`, for which the inhibition was 14%.

Regarding `O=C1CCc2cc(S(=O)(=O)N3CCC(C(=O)Nc4nccs4)CC3)ccc2N1`, the inhibition is 4%.

Regarding `Cc1ccc2nsnc2c1S(=O)(=O)N(Cc1cc2cccc(C)c2[nH]c1=O)CC1CCCO1` (stereo not given), the inhibition is 0%.

With `CCn1c(SCC(=O)NC)nnc1C(C)C`, the inhibition was 2%.

On to `COc1ccc(Cl)cc1NC(=O)c1oc(C)nc1C`, for which the inhibition was 4%.

With `O=C(NCC(c1cccnc1)N1CCN(c2ccc(F)cc2)CC1)c1ccc(F)cc1` (stereo not given), the inhibition is 4%.

On to `Cc1ccc(NC(=O)CCC(=O)O)cc1F`, for which the inhibition is 0%.

Consider `O=C(c1cccc2ccccc12)N1CCC(N2CCN(c3ccccc3)CC2)CC1`, for which the inhibition is 0%.

`O=C(CN1C(=O)CCSc2ccccc21)Nc1ccc(F)cc1`: the inhibition is 1%.

Regarding `Cc1cc(C(=O)CN2C(=O)c3ccccc3C2=O)c(C)n1Cc1cccs1`, the inhibition was 0%.

Take `Cc1ccc(-c2noc(C3CCCN(C(=O)c4ccc(F)cc4F)C3)n2)cc1` (stereo not given): the inhibition was 0%.

Turning to `COc1cc(OC)cc(-c2nc3cc(C)ccc3o2)c1`, the inhibition is 3%.

For the compound `CCOC(=O)N1CCN(C(=O)CSc2nnc(-c3cc(OC)cc(OC)c3)o2)CC1`, the inhibition is 0%.

With `Cc1ccc(CN2CCN(C(=O)C3CCC3)CC2)cc1`, the inhibition was 3%.

As to `O=C(CCn1c(=S)[nH]c2ccccc2c1=O)NCC1CCCO1` (stereo not given), the inhibition is 4%.

With `NS(=O)(=O)c1ccc(CCNC(=O)c2cccnc2)cc1`, the inhibition was 1%.

As to `O=c1c(O)c(-c2ccc(O)cc2O)oc2cc(O)cc(O)c12`, the inhibition was 9%.

For `O=C1COc2ccc(C(=O)COC(=O)CCc3ccc(S(=O)(=O)N4CCOCC4)cc3)cc2N1`, the inhibition was 8%.

Consider `CCCOc1ccc(OCCSc2ncccn2)cc1`, for which the inhibition was 0%.

Take `Cc1nc2sc(C#N)c(N)c2c2c1CCCC2`: the inhibition is 2%.

Consider `c1ccc(Cn2nnnc2C(c2cccs2)N2CCSCC2)cc1` (stereo not given), for which the inhibition is 0%.

Turning to `c1ccc(CNc2ccc3c(c2)ncn3C2CCCCC2)nc1`, the inhibition was 0%.

For `CC(C)CCNC(=O)C(C)N(Cc1ccc(F)cc1)C(=O)c1ccc(CN2CCCCC2)o1` (stereo not given), the inhibition was 1%.

As for `O=C(CSc1nc2cc(Cl)ccc2s1)N1CCN(C(=O)c2ccco2)CC1`, the inhibition is 9%.

`CC(=O)c1cc(-c2ccccc2)n(CC(=O)N2CCN(C3CCCC3)CC2)c1C`: the inhibition is 11%.

Turning to `C/C(=C(\C#N)C(=O)NCCCN1CCOCC1)N(C)C`, the inhibition was 0%.

In the case of `Cc1cccc(N(CC(=O)N2CCCC2)S(=O)(=O)c2ccccc2)c1C`, the inhibition is 0%.

For `COc1ccc(N2C(=O)CC(N3CCN(S(=O)(=O)c4c(F)cccc4F)CC3)C2=O)cc1OC` (stereo not given), the inhibition was 1%.

Consider `CC(C(=O)N1c2ccc(F)cc2CCC1C)N1C(=O)c2ccccc2C1=O` (stereo not given), for which the inhibition is 5%.

With `Cc1ccc(S(=O)(=O)N2CCN(C(=O)CSC3CCCC3)CC2)c(C)c1`, the inhibition was 0%.

As to `Cc1nnc(SC(=O)N2c3ccccc3Sc3ccccc32)s1`, the inhibition is 6%.

`N[C@@H](Cc1cc(I)c(Oc2ccc(O)c(I)c2)c(I)c1)C(=O)O`: the inhibition is 0%.
